# Source: the supplement of paper PMC4166925
# ± gives the standard deviation of the averaged measurements. Over roughly 33,000 sequences, “E-score (dimensionless, -0.5 to 0.5)” has its median near -0.049; the highest 2% begin near 0.37. The entries come from a sample that favours the highest values as a whole.
# Tested on: T1, PmTbr T-box DNA-binding domain (GST fusion)
# T1 sequence: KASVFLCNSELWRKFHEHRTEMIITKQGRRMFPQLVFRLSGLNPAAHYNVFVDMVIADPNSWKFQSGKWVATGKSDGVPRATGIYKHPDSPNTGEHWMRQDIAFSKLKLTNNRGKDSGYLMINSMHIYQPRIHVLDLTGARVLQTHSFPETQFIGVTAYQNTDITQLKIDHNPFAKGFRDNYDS
# Test: PBM E-score of 8-mer (E-score (dimensionless, -0.5 to 0.5)); Tbr is Tbrain of the sea star Patiria miniata (Pm) or the sea urchin Strongylocentrotus purpuratus (Sp); higher = stronger binding preference
# Conditions: the construct has about 5 more residues each side
# Protocol: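 Universal protein-binding microarray (Agilent AMADID 016060, 60-bp probes with a 35-bp variable region) incubated with 200 nM GST-fused Patiria miniata Tbr T-box DNA-binding domain (residues 272-466) in PBS pH 7.5. Scored for every ungapped 8-mer (given with its reverse complement) by the Universal PBM Analysis Suite as E-score (modified Wilcoxon-Mann-Whitney enrichment, range -0.5 to 0.5; >0.45 counts as bound) and Z-score of median probe intensity. Two replicate arrays (datasets 1 and 2).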
row,Sequence,PBM E-score of 8-mer
1,GAGTGTCC,-0.0246 ± 0.07
2,AATTCACA,0.2798 ± 0.0014
3,GACGACAC,0.305 ± 0.034
4,AAAGTGCG,0.315 ± 0.013
5,CGTGATAA,0.251 ± 0.034
6,AGTACTCC,-0.28 ± 0.033
7,CTGTTGGA,0.0599 ± 0.038
8,CACCTCCC,0.423 ± 0.0044
9,CTGCCAAC,0.0539 ± 0.0096
10,CGTGTGCA,0.0443 ± 0.011
11,GCACACAC,0.219 ± 0.039
12,CACCTCGG,0.426 ± 0.015
13,AGTGCTAC,0.276 ± 0.031
14,TGTGCCAA,0.351 ± 0.013
15,CCCCTTAG,-0.195 ± 0.0038
16,CGCACCTC,0.46 ± 0.012
17,AATGTGTC,0.425 ± 0.0071
18,ACGCTAAT,0.114 ± 0.018
19,CACGTCCG,0.26 ± 0.0099
20,AGGGATAA,-0.203 ± 0.032
21,ATCCCGCG,-0.042 ± 0.095
22,GATCACGC,0.287 ± 0.017
23,GGAAGCAC,-0.23 ± 0.015
24,ACTTAAAG,0.0623 ± 0.041
25,ACACCTAC,0.4763 ± 0.0017

row,Sequence,PBM E-score of 8-mer
1,AAGTGCCG,0.289 ± 0.025
2,ATTCCTCC,-0.291 ± 0.034
3,CTCAACAC,0.321 ± 0.029
4,AAGCGCGA,0.375 ± 0.017
5,GCGTGTTA,0.336 ± 0.036
6,GTGTAGAA,0.164 ± 0.051
7,AGCACTTC,0.313 ± 0.012
8,GTGATTGA,0.125 ± 0.042
9,AGCGCTAA,0.362 ± 0.02
10,AGAGCCAC,-0.0799 ± 0.014
11,ACAACACG,0.251 ± 0.017
12,CTGTCATC,0.141 ± 0.036
13,GTCACCTA,0.4173 ± 0.0026
14,GGCACCGA,-0.0859 ± 0.03
15,TTGTCAAA,0.144 ± 0.09
16,AGCACCGC,0.0529 ± 0.038
17,AAGCCAAT,-0.162 ± 0.051
18,CACTCTAG,0.223 ± 0.0029
19,CAAGTGCC,0.284 ± 0.029
20,TGTGTGAA,0.4728 ± 0.0017
21,CCTGACAA,0.207 ± 0.027
22,AAACGTTG,-0.22 ± 0.042
23,GTCCAACA,0.198 ± 0.045
24,ATAGGGGG,-0.0469 ± 0.086
25,ACTCAAGT,-0.000135 ± 0.051

row,Sequence,PBM E-score of 8-mer
1,AGACCCCT,-0.245 ± 0.086
2,GAACTACA,0.0281 ± 0.036
3,CAGAGGCA,-0.215 ± 0.071
4,GAGTGAAA,0.16 ± 0.1
5,AGGGTGAT,0.197 ± 0.018
6,ACGTGTCT,0.198 ± 0.0036
7,CTGAAACC,-0.0317 ± 0.0024
8,TAACCTCA,-0.152 ± 0.0019
9,TATTGGGA,-0.222 ± 0.0037
10,CGCGTGAA,0.398 ± 0.033
11,CGGTGGCA,0.147 ± 0.031
12,CTCGCGAC,0.326 ± 0.0051
13,ATCACGAG,0.167 ± 0.054
14,CCCACCCG,0.105 ± 0.0088
15,CGTGTCGC,0.295 ± 0.023
16,AGCTATAA,-0.182 ± 0.011
17,GGGGGTTA,-0.158 ± 0.1
18,ATGAGAAA,-0.182 ± 0.17
19,CCCAGAAC,-0.157 ± 0.065
20,AGTTCACA,0.395 ± 0.0064
21,ATAGCTAG,-0.0742 ± 0.12
22,AACGCCTT,0.3747 ± 0.00064
23,ATATCACC,0.364 ± 0.013
24,TGACACCA,0.427 ± 0.02
25,ACACACCT,0.445 ± 0.0069

row,Sequence,PBM E-score of 8-mer
1,CACGTGTC,0.385 ± 0.0079
2,AAGATCTC,0.061 ± 0.054
3,CCGCTAGA,0.0332 ± 0.029
4,TCTGTGAA,0.253 ± 0.0052
5,AATGTGCG,0.27 ± 0.012
6,CTGTTATA,0.184 ± 0.016
7,CCGGCTGC,-0.125 ± 0.1
8,CTGACAAA,0.12 ± 0.038
9,GCACCTAA,0.373 ± 0.016
10,ATCACTTA,0.194 ± 0.042
11,ACTTCGAC,0.14 ± 0.024
12,CACCTTAG,0.4473 ± 0.0023
13,CGTGACGA,0.331 ± 0.031
14,CGCACTTA,0.293 ± 0.022
15,GAAGGTAC,-0.214 ± 0.046
16,CGTGTTAG,0.354 ± 0.01
17,ATCACAAA,0.0643 ± 0.013
18,AGGGTGTG,0.43 ± 0.027
19,AGGGCCTC,-0.399 ± 0.0047
20,AGACCTGA,-0.102 ± 0.055
21,AAGGTGGG,0.221 ± 0.026
22,CTTCGCGA,0.277 ± 0.011
23,CGTGAGAA,0.349 ± 0.039
24,TCGGTCCA,-0.365 ± 0.015
25,ATTTCCCG,-0.133 ± 0.0071

row,Sequence,PBM E-score of 8-mer
1,ACCCACAT,0.203 ± 0.096
2,AACACTTC,0.442 ± 0.014
3,CCCAACAA,0.0135 ± 0.11
4,AACTTCGA,0.0686 ± 0.023
5,CCTGTCAC,0.3665 ± 0.0036
6,CGACTTGC,0.161 ± 0.025
7,GCACCTGC,0.395 ± 0.018
8,CACCTTGG,0.45511 ± 0.00014
9,GAGCCATC,-0.0135 ± 0.0062
10,GAATGGGA,-0.214 ± 0.011
11,TCGACACA,0.319 ± 0.016
12,ACAAGTGC,0.249 ± 0.005
13,GTGGCTCA,0.0273 ± 0.048
14,ACACACCA,0.285 ± 0.011
15,TGAGAGAA,0.0636 ± 0.079
16,ACACCACA,0.377 ± 0.008
17,GATGTTGC,-0.0903 ± 0.014
18,ACCTCACA,0.423 ± 0.0099
19,GGAGATTA,-0.0891 ± 0.063
20,AAGGTGTC,0.4879 ± 0.0035
21,AGGTGATG,0.4179 ± 0.0014
22,GATATCCC,-0.147 ± 0.05
23,GACACCTA,0.48906 ± 2.8e-05
24,AATGTGAT,0.258 ± 0.039
25,GATTTTGC,0.189 ± 0.061

row,Sequence,PBM E-score of 8-mer
1,TAATGCGA,0.0983 ± 0.054
2,GGACACCC,0.242 ± 0.037
3,CACGCCAC,0.222 ± 0.04
4,CCCACTTC,0.1799 ± 0.00066
5,GCTGTTAC,0.0246 ± 0.042
6,AGAAAGCC,-0.195 ± 0.021
7,AGCGTGTC,0.174 ± 0.034
8,AGTGACAC,0.44 ± 0.0087
9,ACGCACCA,0.0123 ± 0.072
10,CCCTCTGC,0.0209 ± 0.072
11,CACACCCC,0.416 ± 0.013
12,AGGGGGAA,-0.14 ± 0.053
13,AGGTTGTG,0.16 ± 0.052
14,ATAATGCC,-0.174 ± 0.081
15,TCTGACAA,0.112 ± 0.048
16,CCCACCTC,0.2907 ± 0.0021
17,AACCTCCG,0.0421 ± 0.042
18,CTCCTCAG,-0.0996 ± 0.015
19,ACGTACTC,0.061 ± 0.028
20,ACAAGCTA,-0.0967 ± 0.014
21,GTCACACA,0.3901 ± 0.0019
22,TCACAACA,0.384 ± 0.00069
23,ATAGCTCC,-0.134 ± 0.022
24,GCGTGCCA,0.163 ± 0.015
25,TAAGTCTA,-0.0537 ± 0.026

row,Sequence,PBM E-score of 8-mer
1,CCTTTGGC,0.0109 ± 0.046
2,GCCACTTA,0.232 ± 0.021
3,AAGCGCCG,-0.0564 ± 0.022
4,CCCACAGG,0.0869 ± 0.067
5,GAGGTGGA,0.0566 ± 0.0027
6,ATGTGACG,0.31 ± 0.02
7,ACTCAGCA,-0.151 ± 0.053
8,AGGCCCTC,-0.448 ± 0.0054
9,AAGGTGCA,0.4 ± 0.011
10,AAGAATGT,-0.0657 ± 0.011
11,AGCAGCGA,-0.0709 ± 0.041
12,ACACGTCG,0.391 ± 0.018
13,ATCTACCG,-0.157 ± 0.067
14,CGATAAGC,0.124 ± 0.049
15,ATGAGAAC,-0.0696 ± 0.046
16,CCTTCACA,0.395 ± 0.014
17,AAACCTAG,0.113 ± 0.032
18,CTAAGTGA,0.225 ± 0.032
19,AAGGGGCC,-0.0989 ± 0.015
20,CCCCTAAG,-0.0688 ± 0.042
21,AAGATCGA,-0.152 ± 0.084
22,AACCGCAT,-0.147 ± 0.042
23,ACACATCT,0.325 ± 0.019
24,GAGGTGGC,0.372 ± 0.036
